# Screening results deposited in PubChem BioAssay by National Center for Advancing Translational Sciences (NCATS).
# A selection: hits, their analogues and other compounds. The true share with any hit is near 21%.
# HCV inhibitor: inhibitors of hepatitis C virus infection; Huh7.5.1 HCVcc-Cre infection, luciferase reporter, 44 h; AID 651820; Potency, µM (highest dose often 41.8 µM), for the others: top-dose activity change, negative = inhibition, most hits filed as inhibitors; 3.4% of 340,000 active; note: potency is the fitted concentration of half-maximal effect; % is set by controls: 0 for no effect and ±100 for the full control effect
#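 Whole-lifecycle infectious HCVcc-Cre system; cells 1,000/well, compound then virus (~0.5 moi) added 4 h after plating, 44 h culture. Luciferase read 15 sec following 15 min substrate incubation, room temp.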
# CHX counter: counter-screen hit for Shiga toxin inhibitors, cycloheximide; cell reporter, cycloheximide protein synthesis inhibition counterscreen; max response, %; 12% of 300,000 active; in the data active = max response mostly above about 13%, no sharp cut-off; inactive = mostly below about 14%; note: read at 38.3 µM for the half of the compounds with a filed dose; 0% is about no effect
# Pf growth 48h: inhibits P. falciparum growth in the first generation, 48 h. P. falciparum luciferase growth in erythrocytes, 48 h. Potency, µM (titrated, usually from 28.7 µM), for inactives: at the top dose activity change, negative = inhibition, most hits filed as inhibitors. 5.9% of 310,000 active; note: potency is the fitted concentration of half-maximal effect; % is set by controls: 0 for no effect and ±100 for the full control effect
#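 Here the parasites carry a stable luciferase gene and grow inside erythrocytes in Albumax-based RPMI medium with compound for one erythrocytic cycle. Activity is scored as loss of luminescent signal.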
# Shiga toxin inh: blocks Shiga toxin action in Vero cells. 9.2% of 290,000 active. inhibition, % at 38.7 µM. Vero cells, Shiga toxin protein synthesis inhibition reporter. AID 2315; in the data active = inhibition mostly above about 28%, no sharp cut-off; inactive = mostly below about 43%; note: 0% is about no effect
# AMA1 RON2 block: AMA1-RON2 (P. falciparum) interaction inhibition; AlphaScreen AMA1-biotinylated RON2 peptide binding; Potency, µM (doses to about 58.2 µM), without a hit: at the top dose activity change, negative = inhibition, actives largely listed as inhibitors; 0.2% of 360,000 active;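 note: potency is the fitted concentration of half-maximal effect; 0% = vehicle wells and -100% = peptide control; nearly all actives have a fitted effect of over 45% in size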
#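 AMA1 (3D7) with his tag at 25 nM final met compounds first, then biotinylated RON2 peptide at 25 nM; detection used donor plus acceptor beads, 10 µg/mL apiece, read by AlphaScreen after 30 min at room temperature.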
# Pf growth 96h: P. falciparum growth inhibition at 96 hours. 6.9% of 320,000 active. P. falciparum luciferase reporter growth, 96 h. Potency, µM (series often up to 28.7 µM), inactives show at the highest dose activity change, negative = inhibition, actives largely listed as inhibitors. AID 504834; note: potency is the fitted concentration of half-maximal effect; % is set by controls: 0 for no effect and ±100 for the full control effect
#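 P. falciparum expressing integrated firefly luciferase, in erythrocytes at 2% hematocrit, 0.05% parasitemia, incubated with compounds 96 h at 37 C, 5% CO2. Growth inhibition read as loss of luminescence; two-generation exposure targets delayed-death apicoplast inhibitors.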
# Starred values were filed as active, the others as inactive; ? = inconclusive; . = no result shown; [ ] = remark or other dose. Unless noted, calls come from the whole dose curve; as a rule, active = well fitted curve in the direction sought with a large enough effect; inconclusive = small, poorly fitted or top-dose-only effect, or another doubt; inactive = no such curve, though single readings can be large; an effect the other way counts as inactive or inconclusive.
SMILES,HCV inhibitor,CHX counter,Pf growth 48h,Shiga toxin inh,AMA1 RON2 block,Pf growth 96h
Cc1cc(N2CCN(C)CC2)nc2ccc(NC(=O)c3ccc(Br)o3)cc12,?,26*,1.7µM*,101*,-26%,43%
CCOC(=O)c1c(C)n(CCOc2ccccc2)c2ccc(O)cc12,11%,7,-12%,13,7%,?
CCN(CC(=O)NCc1cccs1)C(=O)/C=C/c1ccc(OC)cc1OC,20µM*,.,2%,.,0%,8%
O=C(Nc1ccccc1C(=O)Nc1nnc(C(F)(F)F)s1)c1ccccc1Cl,11µM*,11,?,8,0%,4.7µM*
S=c1[nH]nc(-c2ccc(Cl)cc2)n1-c1ccc2c(c1)OCCO2,18%,0,-7%,33,-1%[2.32 µM],?
CC(C)(C)N1C(=O)[C@H]2[C@@H](c3ccc(Br)cc3)N3C(=O)N(c4cccc(Cl)c4)C(=O)[C@@]3(Cc3ccccc3)[C@H]2C1=O,2%,.,3.3µM*,.,8%,4.7µM*
CC#CC(=O)N1CCCC(Cc2cccc(OC)c2)(C(=O)OCC)C1 (stereo not drawn),3%,43*,?,33*,1%,6.6µM*
C=CCn1c(=O)c2c(nc(Br)n2Cc2ccccc2Cl)n(C)c1=O,-5%,-2,?,-16,14%,12µM*
Clc1ccccc1Cn1nc(-c2ccccc2)nc1-c1ccccc1,11%,18*,-5%,13,20%,38%
COc1ccccc1/C=C/C(=O)Nc1cccc(S(=O)(=O)N2CCOCC2)c1,?,.,?,.,6%,?
Cc1ccc(S(=O)(=O)N2CCCCC2)cc1NC(=O)CSc1ncnc2ccccc12,?,-3,-84%,-11,-12%,0%
Cc1noc(/C=C/c2ccco2)c1S(=O)(=O)N1CCC(C(=O)N2CCc3ccccc3C2)CC1,11µM*,19*,9.3µM*,47*,-13%,?
CNCC(=O)NC(CCCN=C(N)N)C(=O)NC(C(=O)NC(Cc1ccc(O)cc1)C(=O)NC(C(=O)NC(Cc1cnc[nH]1)C(=O)N1CCCC1C(=O)NC(C)C(=O)O)C(C)C)C(C)C (stereo not drawn),.,.,-3%,.,.,4%
COc1ccc(C(=O)NNC(=O)C2CCN(S(=O)(=O)c3ccc(C)cc3)CC2)cc1,6%,-4,-25%,12,62%,?
Cc1c(C(=O)NCCO)[n+](=O)c2ccccc2n1[O-],.,.,-8%,.,.,-30%
CC1(c2ccccc2)NC(=S)N2C1NC(=S)N2c1ccccc1 (stereo not drawn),20%,1,.,18,-1%,-9%
Cc1ccc2oc(C(=O)N3CCN(Cc4ncccc4C)CC3)c(C)c2c1,.,-1,-12%,14,18%,?
COc1ccc(NC(=O)Cn2nnc(C(=O)NCc3ccc4c(c3)OCO4)c2N)cc1,2%,-4,35%,-10,-4%,-2%
CCOc1ccc(-c2nc(-c3ccccc3C)no2)cc1,12%,68*,195%,96*,.,-10%
COc1ccccc1C(CNC(=O)c1cccc(NS(=O)(=O)c2ccc(C)c(F)c2)c1)N(C)C (stereo not drawn),-27%,.,?,.,64%,9.3µM*
CC(=O)n1cc([C@H]2C=C(C(=O)NCc3ccccc3)O[C@@H](OCc3ccc(CO)cc3)C2)c2ccccc21,?,9,?,30,-13%,2.1µM*
COc1ccc(S(=O)(=O)N2CCOCC2)cc1NC(=O)CSc1n[nH]c(C(C)C)n1,8%,-1,?,4,67%,-10%
CN(C)/C=N/C(=S)Nc1cc(Cl)cc(Cl)c1,-5%,4,6%,-6,23%,?
COc1cc2cc(CN(CCCN3CCOCC3)C(=O)Nc3ccc(F)cc3)c(=O)[nH]c2cc1OC,-2%,12,13µM*,-21,-4%,40%
CC1CCC(NC(=O)CN2C(=O)NC(C)(C)C2=O)CC1 (stereo not drawn),18%,.,18%,.,4%,5%
SMILES,HCV inhibitor,CHX counter,Pf growth 48h,Shiga toxin inh,AMA1 RON2 block,Pf growth 96h
OCC[C@H]1C[C@@H](O)[C@H](O)[C@]2(OCc3ccccc32)O1,4%,.,28%,.,9%,35%
CC1CCCCN1CCNC(=O)C1CC(=O)N(c2ccc(F)c(Cl)c2)C1 (stereo not drawn),?,-4,?,12,2%,47%
CCC(C)(C)NC(=O)C(c1cccn1C)N(C(=O)Cn1nnc2ccccc21)c1ccc(OC)cc1 (stereo not drawn),-4%,-3,12µM*,32,0%,-4%
COc1ccc(C2c3c(-c4ccccc4O)n[nH]c3C(=O)N2CCc2ccc(OC)c(OC)c2)cc1 (stereo not drawn),?,7,7.4µM*,-13,-8%,46%
CCN1CCN(C(=O)c2c(-c3c(Cl)cccc3Cl)noc2C)CC1,5%,-1,-15%,17,1%,1%
CC1=CC2=NC(=O)/C(=C\c3ccc(-c4cccc(Cl)c4)o3)C(=N)N2O1,?,1,2%,-4,13%,0%
C#CCOCCOCCOCCNc1nc(N2CCN(C(=O)CCCCCCCCCCNC(=O)[C@H](CCCCN)n3cc(CCO)nn3)CC2)nc(N2CCN(C(=O)CCCCCCCCCCNC(=O)[C@H](CCCCN)n3cc(CCO)nn3)CC2)n1,8%,.,4.1µM*,.,-19%,7.4µM*
CC1(C(=O)NS(=O)(=O)c2ccc(F)cc2F)CCN1C(=O)C1CCCCC1 (stereo not drawn),.,.,.,.,0%,.
O=C(NCC1CCCO1)c1cc(-c2ccccc2)on1 (stereo not drawn),1%,40*,203%,129*,-1%,26%
CN(C(=O)c1ccc(NC(=O)Cc2cccc(NC(=O)C3CCCN(C(=O)C4CCCC4)C3)c2)cc1)C1CCCC1 (stereo not drawn),-12%,.,12µM*,.,-4%,3.7µM*
COc1ccc(CCNC(=O)C(=O)NCc2ccc(Cl)cc2)cc1OC,-4%,15,-12%,-10,2%,-21%
CC1(CCc2ccccc2)NC(=O)NC1=O (stereo not drawn),27%,.,.,.,-13%,.
C/C(=N\NC(=O)c1c(Br)c(C)nn1C)c1ccc(NC(=O)C(C)Oc2ccc(Cl)cc2C)cc1 (stereo not drawn),-6%,-2,1%,-11,10%,3%
CN(Cc1c(F)cccc1Cl)C(=O)c1cccc(S(=O)(=O)N2CCN(Cc3ccccc3)CC2)c1,?,.,.,.,72%,.
COc1ccc(NC2CCCN(C(=O)c3ccc4nc(C)c(C)nc4c3)C2)cc1OC (stereo not drawn),-3%,11,8%,-1,0%,23%
Cc1ccc(-c2nc3ncccc3o2)cc1NC(=O)C(C)C,-21%,-2,?,20,-6%,6%
CCN(CC)C(=O)[C@H]1CC(CC(=O)NCC23CC4CC(CC(C4)C2)C3)C(=O)N2CCc3c([nH]c4ccc(OC)cc34)[C@]12C (stereo partly drawn),?,.,.,.,-17%,.
CC(=O)Nc1ccccc1NC(=O)c1cccc2ccccc12,-1%,9,-8%,12,-3%,?
Cc1onc(-c2ccccc2)c1C(=O)Nc1ccccc1N1CCOCC1,-7%,3,?,13,1%,.
CC(=O)C1=C(O)C2(C)c3c(O)c(C)c(O)c(C(C)=O)c3OC2CC1=O (stereo not drawn),.,.,.,.,9%,.
O=C(Cc1ccccc1)Nc1ccc2oc(=O)ccc2c1,-20%,13*,31%,21,-8%,-3%
Clc1ccc(Cn2nnc(-c3ccccc3)n2)cc1,-5%,28*,16%,57*,44%,-25%
COc1ccc(N(C)S(=O)(=O)c2cccc(C(=O)N(C)Cc3ccc(C)o3)c2)cc1,-17%,-2,?,10,-9%,-18%
CCOC(=O)c1c(C)[nH]c(C)c1C(=O)COC(=O)c1ccc(Cl)nc1,5%,.,.,.,-15%,.
